Source: PubChem BioAssay AID1671202 (University of Kansas High Throughput Screening Laboratory, 2021)
Several values for one entry are separate records, joined by “and”; a condition that tells them apart may be missing. Identical values can stand only once. Screen size: about 190,000 compounds; about 6,900 (3.6%) were called active. Rule as the data show it: active = inhibition above about 50%; inactive = the rest. For the sample, actives were picked, then their nearest neighbours and some compounds at random. A structure can be active in one record and inactive in another.

target: Huntingtin (Homo sapiens) (UniProt P42858); assay: mutant huntingtin-calmodulin interaction inhibitors – biochemical, AlphaScreen, primary screen (AID 1671202); conditions: AlphaScreen His-mHTT/GST-CaM binding, luminescence; at 15 µM, stronger effect = higher value;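 also: 0% = both proteins with DMSO and 100% = one protein alone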
Sequence (P42858 whole entry, looked up, stated change not applied): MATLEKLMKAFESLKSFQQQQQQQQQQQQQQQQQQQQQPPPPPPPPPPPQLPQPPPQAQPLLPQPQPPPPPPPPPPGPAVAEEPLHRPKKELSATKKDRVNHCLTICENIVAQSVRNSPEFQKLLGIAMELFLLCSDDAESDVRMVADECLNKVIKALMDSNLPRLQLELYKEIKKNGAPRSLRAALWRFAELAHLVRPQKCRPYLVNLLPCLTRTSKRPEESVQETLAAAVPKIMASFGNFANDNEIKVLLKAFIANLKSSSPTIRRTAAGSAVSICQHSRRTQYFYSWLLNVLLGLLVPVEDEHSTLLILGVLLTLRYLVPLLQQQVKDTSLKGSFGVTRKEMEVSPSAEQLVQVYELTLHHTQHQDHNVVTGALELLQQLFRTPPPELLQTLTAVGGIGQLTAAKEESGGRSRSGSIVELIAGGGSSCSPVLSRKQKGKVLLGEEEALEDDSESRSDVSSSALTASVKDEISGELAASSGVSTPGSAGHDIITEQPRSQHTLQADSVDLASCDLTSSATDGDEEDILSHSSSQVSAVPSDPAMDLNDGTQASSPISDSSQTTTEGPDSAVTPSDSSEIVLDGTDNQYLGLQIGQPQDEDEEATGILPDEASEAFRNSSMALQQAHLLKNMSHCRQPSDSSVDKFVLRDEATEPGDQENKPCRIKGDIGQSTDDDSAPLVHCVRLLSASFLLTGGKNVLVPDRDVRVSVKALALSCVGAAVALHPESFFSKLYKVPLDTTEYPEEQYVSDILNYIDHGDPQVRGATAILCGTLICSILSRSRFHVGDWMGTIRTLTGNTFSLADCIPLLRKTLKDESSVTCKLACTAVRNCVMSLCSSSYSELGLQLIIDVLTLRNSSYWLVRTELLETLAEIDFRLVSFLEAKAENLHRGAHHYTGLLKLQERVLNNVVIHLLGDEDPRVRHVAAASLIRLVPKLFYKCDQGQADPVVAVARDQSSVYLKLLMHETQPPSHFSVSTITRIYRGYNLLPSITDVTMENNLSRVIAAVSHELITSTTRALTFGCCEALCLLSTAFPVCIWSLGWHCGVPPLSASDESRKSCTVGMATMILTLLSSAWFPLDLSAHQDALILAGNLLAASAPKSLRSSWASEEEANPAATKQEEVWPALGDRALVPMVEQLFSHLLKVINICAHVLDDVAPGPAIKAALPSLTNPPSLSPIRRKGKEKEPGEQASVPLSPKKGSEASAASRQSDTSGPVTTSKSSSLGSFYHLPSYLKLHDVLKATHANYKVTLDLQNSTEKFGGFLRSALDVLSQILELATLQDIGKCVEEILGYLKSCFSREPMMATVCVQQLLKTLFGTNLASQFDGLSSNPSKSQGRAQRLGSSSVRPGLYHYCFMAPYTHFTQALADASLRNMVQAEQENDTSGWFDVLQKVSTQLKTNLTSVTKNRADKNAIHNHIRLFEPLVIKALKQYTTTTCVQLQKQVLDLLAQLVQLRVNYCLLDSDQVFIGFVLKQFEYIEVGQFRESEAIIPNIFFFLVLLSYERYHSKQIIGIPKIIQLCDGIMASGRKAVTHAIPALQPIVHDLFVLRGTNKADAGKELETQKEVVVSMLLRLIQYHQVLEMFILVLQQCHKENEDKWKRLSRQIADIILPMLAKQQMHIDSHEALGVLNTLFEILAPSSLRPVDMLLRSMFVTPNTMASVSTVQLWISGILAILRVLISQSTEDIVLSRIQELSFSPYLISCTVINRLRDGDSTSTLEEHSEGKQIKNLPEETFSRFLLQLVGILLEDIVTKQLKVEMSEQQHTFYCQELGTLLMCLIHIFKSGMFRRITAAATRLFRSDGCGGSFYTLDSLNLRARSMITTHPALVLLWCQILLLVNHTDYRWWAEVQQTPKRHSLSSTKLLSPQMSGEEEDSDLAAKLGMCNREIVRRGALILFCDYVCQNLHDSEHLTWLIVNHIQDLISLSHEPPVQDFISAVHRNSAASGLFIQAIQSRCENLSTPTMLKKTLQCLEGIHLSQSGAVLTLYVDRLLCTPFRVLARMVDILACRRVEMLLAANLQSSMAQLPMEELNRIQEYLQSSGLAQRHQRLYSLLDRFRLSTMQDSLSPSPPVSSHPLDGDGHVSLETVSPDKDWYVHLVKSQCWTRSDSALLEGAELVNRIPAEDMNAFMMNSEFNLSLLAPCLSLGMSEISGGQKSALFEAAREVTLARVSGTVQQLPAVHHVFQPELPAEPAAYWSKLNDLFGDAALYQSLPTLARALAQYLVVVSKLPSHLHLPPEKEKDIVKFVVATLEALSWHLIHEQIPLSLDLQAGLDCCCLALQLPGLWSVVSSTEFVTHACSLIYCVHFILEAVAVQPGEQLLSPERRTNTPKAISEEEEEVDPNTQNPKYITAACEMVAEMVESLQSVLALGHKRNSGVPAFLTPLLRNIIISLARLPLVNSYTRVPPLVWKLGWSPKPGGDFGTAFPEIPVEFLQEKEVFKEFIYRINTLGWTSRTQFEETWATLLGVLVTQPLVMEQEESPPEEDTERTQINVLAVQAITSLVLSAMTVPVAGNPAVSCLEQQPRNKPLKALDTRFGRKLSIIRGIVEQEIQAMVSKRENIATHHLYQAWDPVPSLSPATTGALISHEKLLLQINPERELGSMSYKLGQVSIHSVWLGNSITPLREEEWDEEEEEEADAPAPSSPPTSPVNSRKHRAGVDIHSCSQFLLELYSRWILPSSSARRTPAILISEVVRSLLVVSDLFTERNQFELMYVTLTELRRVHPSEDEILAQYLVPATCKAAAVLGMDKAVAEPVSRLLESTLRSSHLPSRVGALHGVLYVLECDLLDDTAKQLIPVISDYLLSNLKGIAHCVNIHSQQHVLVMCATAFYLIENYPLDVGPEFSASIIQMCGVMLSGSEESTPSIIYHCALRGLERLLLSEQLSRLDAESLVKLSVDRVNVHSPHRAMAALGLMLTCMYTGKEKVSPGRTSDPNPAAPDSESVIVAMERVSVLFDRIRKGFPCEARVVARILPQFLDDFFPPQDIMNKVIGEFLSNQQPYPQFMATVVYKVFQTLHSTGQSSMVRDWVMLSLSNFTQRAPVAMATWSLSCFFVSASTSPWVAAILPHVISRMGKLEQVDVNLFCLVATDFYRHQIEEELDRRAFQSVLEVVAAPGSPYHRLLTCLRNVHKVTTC

SMILES | inhibition
O=C(Nc1ccc(Cn2cncn2)cc1)c1ccc(Cl)cc1 | 17.8% (inactive)
COCC(C)(O)CNC(=O)C(=O)NCc1ccc(C)cc1 (stereo not drawn) | -17.7% (inactive)
CC(NC(=O)COc1ncccn1)c1ccccc1 (stereo not drawn) | -13.9% (inactive)
O=C(c1ccc(F)cc1)N1CCC(c2nc(-c3ccccc3)n[nH]2)CC1 | 12.2% (inactive)
CN(C)C(=O)c1cc2c(s1)CCC(C(=O)NCc1ccccc1Cl)C2 (stereo not drawn) | 3.06% (inactive)
N#CCOc1ccc2c(=O)c(-c3ccccc3)coc2c1 | -3% (inactive)
CCCCCCOc1ccc(NC(=O)CC2SC(=N)NC2=O)cc1 (stereo not drawn) | 1% (inactive)
COc1ccc(CNC(=O)CC2CCN(C(=O)c3[nH]c(C)c(C)c3C)CC2)cc1 | 11.4% (inactive)
N#Cc1sc2nc(-c3cccs3)ccc2c1N | 5% (inactive) and -18.7% (inactive)
Cc1ccc(-c2csc(NC(=O)c3ccc([N+](=O)[O-])cc3)n2)c(C)c1 | 10.4% (inactive)
Cc1nc(-c2ccc(C(=O)Nc3ccc(C)c(F)c3)cc2)cs1 | -6% (inactive)
Cc1ccc(N2CC(C(=O)Nc3cc(C(F)(F)F)ccc3Cl)CC2=O)cc1C (stereo not drawn) | -1% (inactive)
COc1ccc(-c2cc3c(c4c2ccn4C)C2CCC3C2)cn1 (stereo not drawn) | 52.6% (active)
COc1ccc(C2C(=C(O)c3ccc(Cl)cc3)C(=O)C(=O)N2CCCN(C)C)c(OC)c1 (stereo not drawn) | -4.4% (inactive)
COc1ccc(C(=O)CSc2nc(N)cc(=O)[nH]2)cc1[N+](=O)[O-] | 3.7% (inactive)
Cc1cccc(NS(=O)(=O)c2ccc3nnc(C)n3c2)c1 | 5% (inactive)
O=C(CSc1ncc(CO)n1Cc1ccccc1)Nc1ccc([N+](=O)[O-])cc1 | 20.9% (inactive)
CCOC(=O)N1CCC(c2nnc(Cc3ccc(OC)cc3)s2)CC1 | -8.5% (inactive)
C=CCN1C=C(c2ccc3ccccc3n2)C(C#N)c2ccccc21 (stereo not drawn) | 15% (inactive)
O=C(CSc1oc(-c2ccco2)nc1S(=O)(=O)c1ccccc1)Nc1ccc(F)cc1 | 6% (inactive)
CCC(NC(=O)c1ncn[nH]1)c1ccccc1 (stereo not drawn) | 89.5% (active)
COc1cc(NS(=O)(=O)c2ccc(Nc3nc(-c4cccnc4)cs3)cc2)nc(OC)n1 | 25.8% (inactive)
CC1=Nc2c(ccc3cccnc23)C1(C)C | 66.6% (active) and 14.1% (inactive)
Cc1cc(C)c(Cc2c(C)nc3c(C(=O)NC4CCCC4)cnn3c2C)c(C)c1 | -6% (inactive)

SMILES | inhibition
O=C(/C(=C1\Nc2ccc([N+](=O)[O-])cc2N1)[N+](=O)[O-])N1CCCCC1 | 8% (inactive)
C=CS(=O)(=O)N(Cc1nnn(Cc2ccccc2)c1Br)[C@H](C(=O)OC)C(C)C | -13.3% (inactive)
COc1ccc(Br)cc1C(=O)Nc1cc2cccc([N+](=O)[O-])c2oc1=O | -7% (inactive)
Oc1ccc(Nc2nc(-c3ccc(Cl)cc3Cl)nc3ccccc23)cc1 | 37.4% (inactive)
CC(C)(C)C(=O)NC(n1cccnc1=O)C(Cl)(Cl)Cl (stereo not drawn) | 2% (inactive)
O=C(CCCn1cccc1)Nc1nc(-c2ccco2)cs1 | 28.4% (inactive)
COCCNC(=O)N1CCCC2(C1)Nc1ccccc1NC2=NCc1ccccc1 (stereo not drawn) | 97.7% (active)
COC(=O)c1ccc(CN2CCCC2c2cc(C)on2)cc1 (stereo not drawn) | 1.57% (inactive)
CC(C)CNC(=O)C(=O)NCC(c1ccco1)S(=O)(=O)c1cccs1 (stereo not drawn) | -9.6% (inactive)
O=C1CC(c2ccccc2Cl)=Nc2ccccc2N1 | 5% (inactive)
COc1cc(NC(=O)c2ccccc2OC)c(OC)cc1Cl | 9% (inactive)
Cc1ccc(CNC(=O)C2CC(=O)N(C3CCCCCCC3)C2)cc1 (stereo not drawn) | 8.83% (inactive)
CC(C)C1(CCN(Cc2ccc3c(c2)OCO3)C(=O)c2ccco2)CCOC(C)(C)C1 (stereo not drawn) | -2.26% (inactive)
COc1ccc(-n2ncc3c(N4CCc5ccccc54)ncnc32)cc1 | 11% (inactive)
COC(=O)c1ccccc1NC(=O)N1CCc2[nH]cnc2C1c1ccncc1 (stereo not drawn) | 7.22% (inactive)
COc1cc(OC)c2c(c1)OC(=O)CC2c1cc(OC)c(OC)c(OC)c1 (stereo not drawn) | 3.2% (inactive)
CN(C)c1ccc(CCCNC(=O)C23CC4CC(CC(C4)C2)C3)cc1 | 1.3% (inactive)
COc1cccc(N/C=C(\C#N)c2nc(-c3ccc(Cl)cc3)cs2)c1 | -2% (inactive)
O=C1C[C@H]2C=CCc3cccc(c32)CN1Cc1ccccc1 | 100% (active)
COc1cccc(C2Nc3ccc(C(=O)O)cc3C3C=CCC32)c1OC (stereo not drawn) | 15% (inactive)
COc1cc2c(cc1OC)C(COc1cc(C)cc(C)c1)N(C(=O)CC1CCCCC1)CC2 (stereo not drawn) | 32% (inactive)
Cc1cc(Cl)ccc1OCC(=O)NCCc1nc2ccccc2[nH]1 | 19% (inactive)
Cc1ccc(C(=O)N2CCC(CCNS(=O)(=O)c3ccc(C(C)C)cc3)CC2)cc1 | 53.6% (active)
Cc1cccc(-c2cc(C3CCN(C(=O)Cc4ccsc4)CC3)[nH]n2)c1 | 59.9% (active)

SMILES | inhibition
COc1cc(/C=C2/SC(=O)NC2=O)cc(Br)c1O | 7% (inactive)
Cc1nn2c(=O)/c(=C/c3ccc(-c4ccc(F)cc4)o3)sc2nc1=O | -2% (inactive)
Cc1ccc(CNC(=O)N2CCCC(C)(C(=O)NCc3ccccc3)C2)cc1 (stereo not drawn) | 0.08% (inactive)
CC(=O)NCCc1csc(C2CCN(C(=O)C3(c4ccccc4)CC3)CC2)n1 | 0.81% (inactive)
COc1ccc(NC(=O)C2CCN(c3cnn(C)c(=O)c3)CC2)c(OC)c1 | 36.1% (inactive)
COc1ccc(NC(=O)N2CCC(CCOc3ccccc3)CC2)cc1 | 3.99% (inactive)
O=[N+]([O-])c1ccccc1S(=O)(=O)Nc1cccc2cccnc12 | 98.6% (active) and 99% (active)
COc1ccc(N2C(=O)CSC2c2c(F)cccc2Cl)c(OC)c1 (stereo not drawn) | 1% (inactive)
CSc1cccc(NC(=O)c2ncn[nH]2)c1 | 0.6% (inactive)
COc1ccc(CNc2ccc3c(c2)CCC3)cc1OC | 62.8% (active)
CCCc1ccc(Oc2cn[nH]c2-c2ccc(OC)cc2O)cc1 | 51% (active)
COc1ccc(CCNC(=S)NC2Cc3ccccc3C2)cc1OC | 6.9% (inactive)
O=C1CC(c2ccccc2)=NN1c1ccc([N+](=O)[O-])cc1 | 91% (active)
CCOc1ccc(CC(=O)N2CCCC3(C2)Nc2cccnc2NC3=NC2CCCC2)cc1 (stereo not drawn) | 11.4% (inactive)
O=C(NCc1ccc2[nH]c3c(c2c1)CCCC3)C1CC1 | 7.3% (inactive)
Cc1nc(N)sc1-c1csc(Nc2ccc(O)cc2)n1 | 41.5% (inactive)
CC1CCCN(c2ccc(-c3noc(CN(C)C4CCCCC4)n3)cn2)C1 (stereo not drawn) | 10% (inactive)
O=C(CSC1=Nc2ccccc2C2=NC(Cc3ccccc3)C(=O)N12)NC1CCCCC1 (stereo not drawn) | 39% (inactive)
Cc1ccc2nc(NCc3ccccc3)c(C=Nc3ccccc3)c(=O)n2c1 | 6% (inactive)
Cc1ccc(-c2nc3s/c(=C\c4ccccc4)c(=O)n3n2)cc1 | 7% (inactive)
COc1ccc(-c2c(C)cc3oc(=O)cc(-c4ccccc4)c3c2C)cc1F | -2.4% (inactive)
Cc1nc(N)sc1-c1csc(Nc2cccc([N+](=O)[O-])c2)n1 | 91.9% (active)
O=C(Nc1cccc(Cl)c1)Nc1c2c(nn1-c1ccccc1)CSC2 | 15.8% (inactive)
Cn1nc(COc2ccccc2)c2c1CCN(C(=O)Nc1ccccc1F)C2 | 16.9% (inactive)

SMILES | inhibition
Cc1ccc2[nH]c3c(c2c1)CCCC3O (stereo not drawn) | 19.3% (inactive)
COc1ccc(-c2cc3nc4c(c(=O)n3[nH]2)CN(C(=O)c2ccccc2Cl)CC4)cc1 | 62.5% (active)
O=C(c1ccco1)N1CCN(c2ncnc3sc(-c4ccccc4)cc23)CC1 | 54.6% (active)
Cc1ccc(Cl)cc1N1CCN(C(=O)Cn2nc(C(F)(F)F)c(Br)c2C)CC1 | -5% (inactive)
COc1ccc(Br)cc1S(=O)(=O)NCCCn1ccnc1 | -3.1% (inactive)
Cc1ccc(F)cc1NC(=O)CSc1nnc(-c2ccco2)c(-c2ccco2)n1 | 86% (active)
CCOc1ccccc1C(=O)Nc1c2c(nn1-c1cccc(Cl)c1)CSC2 | 0% (inactive)
COc1cc2c(cc1OC)C(COc1ccc(F)cc1)N(C(=O)c1ccccc1F)CC2 (stereo not drawn) | 67% (active)
COc1ccc(C(=O)NCCc2ccc(S(N)(=O)=O)cc2)cc1OC | 9.3% (inactive)
O=C1C[C@@H]2c3c(cccc3CN1Cc1ccccc1)C[C@@H](O)[C@H]2O | 1.6% (inactive)
Nc1cc(C2CCN(C(=O)Nc3cc(Cl)cc(Cl)c3)CC2)no1 | 1.32% (inactive)
CCOc1cc(/C=C2\C(=O)NC(=O)N(c3ccc(F)cc3)C2=O)ccc1O | 5% (inactive)
COc1cc(CN2CCC(O)CC2)ccc1OCc1ccccc1 | -5.7% (inactive)
Cc1ccccc1NC(=O)CSc1nnc(-c2ccco2)n1C | 1% (inactive)
COc1ccccc1NC(=O)c1c(NCc2ccncc2)sc2c1CCCC2 | 65% (active)
CC(=O)c1cccc(-c2ccc(CN3C(CC(C)C)C(=O)N(Cc4cn(CC5CCCCC5)nn4)CCS3(=O)=O)cc2)c1 (stereo not drawn) | 22.9% (inactive)
COc1ccc([C@H]2C[C@@H](n3cc(COC(=O)c4ccccc4)nn3)[C@H](O)CN2C(=O)c2cccs2)cc1 | 23.6% (inactive)
N#Cc1ccc(C(=O)N2CCCC2c2nc(-c3cccc(C(F)(F)F)c3)no2)cc1 (stereo not drawn) | 2.8% (inactive)
Cc1ccc(S(=O)(=O)N2CCC(=O)N([C@H](COCc3ccccc3)Cc3ccccc3)CC2)cc1 | -1.2% (inactive) and -4% (inactive)
COc1ccc(C2CC(C(F)(F)F)n3ncc(C(=O)Nc4cc(C)ccc4C)c3N2)cc1OC (stereo not drawn) | 27% (inactive)
Cc1cccc(NC(=O)C2CCN(C(=O)c3ccc(F)cc3)CC2)c1 | -0.6% (inactive)
